In PubChem BioAssay one finds z-score and composite z-score data, which are given here for 5 compounds.

Test [1] can be described thus: E. coli DRC41 culture turbidity changes, primary screen, E. coli filamentation inducer project, strain DRC41, OD650, 48 h (AID 1152).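 Also: E. coli MC1000 strain DRC41 lacking acrAB efflux pump and sulA.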 The note with it: E. coli DRC41 (acrAB sulA), higher = more signal, called active from +8 up or from −8 down.
A short description of test [2]: small-molecule binders of probe aLefty1, primary screen, biochemical, small-molecule microarray, 635/667 nm fluorescence (AID 1153).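 Also: score merges spot fluorescence with signal-to-noise ratio from the scanned slide images.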 The note with it: higher = more signal.
The nature of test [3]: PSAC antagonists in infected red cells, primary screen, cell-based, P. falciparum Indochina, OD700, 1 h (AID 1154). The note with it: P. falciparum Indochina infected RBC osmotic lysis, higher = more signal, called active from +8 up or from −8 down.
A short description of test [4]: PSAC antagonists in infected red cells, primary screen, cell-based, P. falciparum Indochina, OD700, 2 h (AID 1155).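 Also: lysis reports solute entry through the parasite surface anion channel PSAC; channel blockers reduce lysis of infected cells.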 The note with it: P. falciparum Indochina infected erythrocytes, osmotic lysis OD700; higher = more signal, called active from +8 up or from −8 down.
Test [5] is described as follows: osmotic lysis modulators in infected erythrocytes, primary screen, PSAC antagonist project, cell-based, P. falciparum Indochina, OD700, 3 h (AID 1156). The settings on record: higher = more signal, called active from +8 up or from −8 down.
Test [6] can be described thus: PSAC antagonists in infected red cells, primary screen, cell-based, P. falciparum Indochina, OD700, 18 h (AID 1157). The note with it: P. falciparum Indochina infected erythrocytes, osmotic lysis OD700, 18 h; higher = more signal, called active from +8 up or from −8 down.
Test [7] can be described thus: modulators of S6 phosphorylation in cells, primary screen, cell-based, A549, cytoblot, luminescence, serum-stimulated (AID 1158).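 Also: serum-stimulated A549 lung adenocarcinoma cells; signal is phosphorylated S6 detected by cytoblot immunostaining with HRP secondary.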 The settings on record: A549 phospho-S6 cytoblot, 5 h, higher = more signal.
Test [8] deals with NADPH oxidase 2 (Homo sapiens) (UniProt P04839). The experiment in a line: NOX2-dependent H2O2 signal modulators, primary screen, NOX inhibitor project, cell-based, HEK293-NOX2, PMA-stimulated, Amplex Red fluorescence (AID 1159). Also: test concentration not given here. The settings on record: 45 min, higher = more signal, called active from +8 up or from −8 down.
Chain of NADPH oxidase 2 (Homo sapiens) (P04839 whole entry, looked up): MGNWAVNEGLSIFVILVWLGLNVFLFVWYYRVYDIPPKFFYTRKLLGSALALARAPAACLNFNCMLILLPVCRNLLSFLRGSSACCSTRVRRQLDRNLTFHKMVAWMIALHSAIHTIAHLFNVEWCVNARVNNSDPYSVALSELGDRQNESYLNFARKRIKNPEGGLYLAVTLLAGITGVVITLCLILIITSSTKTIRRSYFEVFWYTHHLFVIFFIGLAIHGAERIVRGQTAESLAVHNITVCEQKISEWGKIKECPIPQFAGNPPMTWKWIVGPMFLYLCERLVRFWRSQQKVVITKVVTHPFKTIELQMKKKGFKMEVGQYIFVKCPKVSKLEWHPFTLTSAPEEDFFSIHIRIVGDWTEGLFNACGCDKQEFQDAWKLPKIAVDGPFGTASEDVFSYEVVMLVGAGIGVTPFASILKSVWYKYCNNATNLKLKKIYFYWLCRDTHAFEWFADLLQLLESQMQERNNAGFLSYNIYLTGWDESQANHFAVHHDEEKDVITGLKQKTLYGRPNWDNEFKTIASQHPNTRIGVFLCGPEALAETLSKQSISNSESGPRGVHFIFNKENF
The target in test [9] is NADPH oxidase 4 (Homo sapiens) (UniProt Q9NPH5). The test can be described thus: NOX4-dependent H2O2 signal modulators, primary screen, NOX inhibitor project, cell-based, HEK293-NOX4, tetracycline-induced, Amplex Red fluorescence (AID 1160). The note with it: 45 min, higher = more signal, called active from +8 up or from −8 down.
Chain of NADPH oxidase 4 (Homo sapiens) (Q9NPH5 whole entry, looked up): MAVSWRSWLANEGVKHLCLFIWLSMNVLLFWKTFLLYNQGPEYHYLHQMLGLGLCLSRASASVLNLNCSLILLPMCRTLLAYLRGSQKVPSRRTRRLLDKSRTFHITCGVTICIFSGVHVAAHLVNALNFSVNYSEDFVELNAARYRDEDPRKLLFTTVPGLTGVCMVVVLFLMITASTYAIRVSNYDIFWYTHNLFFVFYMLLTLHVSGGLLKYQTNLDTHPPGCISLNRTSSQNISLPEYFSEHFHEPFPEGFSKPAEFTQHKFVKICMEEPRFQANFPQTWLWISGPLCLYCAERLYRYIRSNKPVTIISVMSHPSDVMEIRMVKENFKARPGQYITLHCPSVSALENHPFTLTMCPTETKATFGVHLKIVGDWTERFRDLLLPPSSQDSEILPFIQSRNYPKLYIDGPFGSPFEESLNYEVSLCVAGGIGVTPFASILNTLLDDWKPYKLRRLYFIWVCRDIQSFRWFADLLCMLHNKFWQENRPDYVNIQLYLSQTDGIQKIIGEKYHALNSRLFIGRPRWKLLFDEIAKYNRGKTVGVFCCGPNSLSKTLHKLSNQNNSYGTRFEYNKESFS
The target of test [10] is NADPH oxidase 5 (Homo sapiens) (UniProt Q96PH1). The test can be described thus: NOX5-dependent H2O2 signal modulators, primary screen, NOX inhibitor project, cell-based, HEK293-NOX5, Amplex Red fluorescence (AID 1161). The settings on record: HEK293-NOX5, ionomycin, 45 min, higher = more signal.
Chain of NADPH oxidase 5 (Homo sapiens) (Q96PH1 whole entry, looked up): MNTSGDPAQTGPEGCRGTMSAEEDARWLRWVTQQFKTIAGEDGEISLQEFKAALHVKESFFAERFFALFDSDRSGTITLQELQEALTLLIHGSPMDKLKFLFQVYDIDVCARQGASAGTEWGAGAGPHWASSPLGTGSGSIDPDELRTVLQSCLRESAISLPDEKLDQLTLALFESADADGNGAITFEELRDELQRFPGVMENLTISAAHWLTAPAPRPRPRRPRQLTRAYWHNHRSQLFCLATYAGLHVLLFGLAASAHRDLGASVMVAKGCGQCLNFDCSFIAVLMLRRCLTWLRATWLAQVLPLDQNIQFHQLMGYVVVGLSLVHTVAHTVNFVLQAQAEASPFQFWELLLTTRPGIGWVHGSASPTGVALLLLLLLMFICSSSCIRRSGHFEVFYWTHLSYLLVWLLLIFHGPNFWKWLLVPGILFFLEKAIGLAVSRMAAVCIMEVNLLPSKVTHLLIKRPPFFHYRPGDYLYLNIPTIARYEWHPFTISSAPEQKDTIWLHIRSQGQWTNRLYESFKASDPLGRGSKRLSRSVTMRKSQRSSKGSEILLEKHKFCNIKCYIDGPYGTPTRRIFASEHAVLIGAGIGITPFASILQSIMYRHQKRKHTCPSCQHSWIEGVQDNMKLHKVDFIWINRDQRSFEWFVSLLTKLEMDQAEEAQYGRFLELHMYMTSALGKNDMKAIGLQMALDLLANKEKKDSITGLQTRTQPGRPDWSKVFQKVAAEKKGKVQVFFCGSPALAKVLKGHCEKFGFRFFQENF
The nature of test [11]: A549 cell viability effects, profiling panel, calcein-AM fluorescence, 48 h, basal (AID 1162). Also: test concentration not given here. The settings on record: higher = more signal.
Test [12] is described as follows: adipocyte viability effects, profiling panel, cell-based, 3T3-L1 adipocytes, calcein-AM fluorescence, 48 h, basal (AID 1163). Also: test concentration not given here. The settings on record: 3T3-L1 adipocytes viability, higher = more signal.
Test [13] is described as follows: HepG2 cell viability effects, profiling panel, calcein-AM fluorescence, 48 h, basal (AID 1164). Also: test concentration not given here. The note with it: higher = more signal.
Test [14] in a line: MM1S cell viability effects, profiling panel, calcein-AM fluorescence, 48 h, basal (AID 1165).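 Also: viability of MM1S multiple myeloma cells under basal unstimulated conditions; test concentration not given here.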 The note with it: higher = more signal.
Test [15] is described as follows: basal RPMI8226 viability, no added stimulus, profiling panel, cell-based, calcein-AM fluorescence, 48 h, PK04 Diversity Set (AID 1166).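 Also: cells grown under basal conditions without added stimulus; test concentration not given here.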 The settings on record: RPMI8226 myeloma viability, higher = more signal.
Test [16] in a line: basal HepG2 mitochondrial membrane potential changes, profiling panel, cell-based, JC-1 fluorescence, 24 h, 100 nL compound (AID 1167). Also: test concentration not given here. The note with it: higher = more signal.
Test [17] in a line: basal 3T3-L1 adipocyte mitochondrial potential changes, profiling panel, cell-based, JC-1 fluorescence, 3T3-L1 adipocytes, 24 h, 100 nL compound (AID 1168). Also: test concentration not given here. The settings on record: JC-1 mitochondrial fluorescence, higher = more signal, called active from +8 up or from −8 down.
Test [18] is described as follows: basal RPMI8226 mitochondrial membrane potential changes, profiling panel, cell-based, JC-1 fluorescence, 24 h, 100 nL compound (AID 1169). Also: test concentration not given here. The note with it: RPMI8226 myeloma, JC-1 mitochondrial potential fluorescence, higher = more signal.
A short description of test [19]: basal MM1S mitochondrial membrane potential changes, profiling panel, cell-based, JC-1 fluorescence, 24 h, 100 nL compound (AID 1170). Also: test concentration not given here. The settings on record: higher = more signal.
Test [20] can be described thus: A549 lung cancer cell viability effects, profiling panel, resazurin fluorescence, 24 h, PK04 Diversity Set (AID 1171). Also: test concentration not given here. The note with it: higher = more signal, called active from +8 up or from −8 down.

SMILES strings stand for the structures. Active and inactive are the calls of the source.

`Cc1ccc(S(=O)(=O)OC[C@H]2CN3[C@H](c4ccc(Br)cc4)[C@@H](C)CC[C@H]3C(=O)O2)cc1`: the z-score was 0.399 (inactive) in [1]; 3.18 (inactive) in test [3]; 0.57 (inactive) in test [4]; 0.896 (inactive) in test [5]; 0.761 (inactive) in test [6]; 0.0084 in test [7]. Further, the z-score in [8] was 0.407 (inactive); in [9] it was 0.484 (inactive); in [10] it was -0.632; in test [11] it was 0.602; in [12], -0.744; in test [13] it was 0.62. The z-score in test [14] was -0.0638; in test [15], -0.75; in test [16], 0.914; in test [17] it was 0.555 (inactive); in [18] it was -0.103; in test [19], 0.222. In addition, the z-score in [20] was 0.683 (inactive). For the same compound, the composite z-score in test [2] is -0.0501.

Consider `CC(CCN1CCCCc2nc(C)c(C)cc21)=NO[C@H](C)c1cn([C@H](CO)Cc2ccccc2)nn1`, for which the z-score in [1] was 0.285 (inactive); in [3], 2.87 (inactive); in test [4], 1.16 (inactive); in test [5] it was 0.758 (inactive); in test [6] it was 0.589 (inactive); in test [7], -0.286. The z-score in [8] was -0.939 (inactive); in [9], 0.0532 (inactive); in test [10], 0.477; in test [11], 0.277; in [12], 0.72; in test [13], -0.386. The z-score is 0.607 in test [14]; -1.4 in [15]; -0.969 in test [16]; -2.1 (inactive) in test [17]; 0.686 in test [18]; -0.457 in [19]. Besides, in [20], the z-score was -0.0266 (inactive). For the same compound, the composite z-score in [2] was -0.0162.

As for `CCCCC#C[C@@H]1C=C[C@H](Oc2ccc(C(=O)OC)cc2)[C@@H](COC(=O)OCC)O1`, the z-score is 0.0015 (inactive) in test [1]; 5.53 (inactive) in test [3]; 1.38 (inactive) in test [4]; 0.77 (inactive) in test [5]; 0.0033 (inactive) in test [6]; 0.164 in test [7]. In addition, the z-score was 1.82 (inactive) in test [8]; 0.725 (inactive) in [9]; 1.03 in [10]; -1.07 in test [11]; 0.416 in test [12]; -3.26 in test [13]. The z-score in test [14] was -3.56; in test [15], -3.46; in test [16], -0.918; in [17] it was 0.281 (inactive); in [18] it was -0.614; in [19], -1.95. The z-score in test [20] is 0.313 (inactive). Besides, the composite z-score in test [2] is -0.0559.

With `CO[C@H]1COC(=O)CC=C[C@H](C)[C@@H](OC)COC(=O)[C@@H](C)COC(=O)CC=C[C@@H]1C`, the z-score in test [1] is -0.513 (inactive); in [3], -0.435 (inactive); in [4], 0.106 (inactive); in test [5], 0.033 (inactive); in test [6] it was -0.213 (inactive); in test [7], -0.0875. In addition, the z-score in test [8] was -1.46 (inactive); in test [9], 0.28 (inactive); in test [10] it was 0.18; in test [11], -0.0895; in [12] it was 1.19; in test [13], 0.389. The z-score in [14] was 0.242; in test [15] it was 0.21; in [16] it was 0.429; in [17] it was 0.673 (inactive); in [18], -0.296; in [19] it was 1.01. Further, the z-score in test [20] was 0.455 (inactive). Further, the composite z-score in test [2] is -0.193.

Take `COC(=O)CC=C[C@@H](C)[C@@H](C=NO[C@H](C)c1cn([C@H](CO)Cc2ccccc2)nn1)OC`: the z-score was -0.36 (inactive) in test [1]; 0.727 (inactive) in test [3]; 0.0995 (inactive) in [4]; -0.721 (inactive) in [5]; 0.0239 (inactive) in test [6]; -0.505 in test [7]. Besides, the z-score is 0.824 (inactive) in [8]; 0.541 (inactive) in test [9]; 0.299 in test [10]; -0.0647 in [11]; 0.304 in test [12]; -0.458 in [13]. Besides, the z-score is 0.209 in test [14]; 0.0397 in test [15]; -0.741 in test [16]; -1.24 (inactive) in [17]; 0.923 in test [18]; 1.74 in test [19]. For the same compound, in test [20], the z-score was 0.556 (inactive). In [2], the composite z-score was -0.104.
